Results taken from PubChem BioAssay (NCI).
This is part of a sample that, as a whole, favours compounds with a hit. Of some 79,000 tested, about 15% had one in any assay. Activity calls are given as the source filed them. No stated cut-off is given here; in the data, active means growth inhibition above about 70%; inactive means the rest.

Experiments:
[1] = NCI Yeast Anticancer Drug Screen. Data for the mlh1 rad18 strain (AID 175); conditions: S. cerevisiae mlh1 rad18 strain growth inhibition, hits give high values
Method in brief: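 A repair-deficient yeast strain is exposed to test compound, and growth is scored relative to vehicle-treated controls.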

[2] = NCI Yeast Anticancer Drug Screen. Data for the wt1 strain (AID 149);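 further: 0% = growth of vehicle-treated wt1 cultures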; conditions: S. cerevisiae wt1 strain (SPY 50644) growth inhibition, hits give high values
Method in brief: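 The wt1 strain was treated with compounds, and growth was compared with vehicle-treated cultures to give inhibition.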

[3] = NCI Yeast Anticancer Drug Screen. Data for the rad50 strain (AID 155);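 further: 0% = growth of vehicle-only cultures of the same strain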; conditions: S. cerevisiae rad50 strain growth inhibition, hits give high values
Method in brief: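 Cells are treated with compound, grown, and their growth is then scored against vehicle-only cultures of the same repair-deficient yeast strain.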

[4] = NCI Yeast Anticancer Drug Screen. Data for the mec2-1 strain (AID 157); conditions: S. cerevisiae mec2-1 strain, hits give high values
Method in brief: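 Compounds were applied to mec2-1 yeast cells. Their growth was then compared with that of vehicle-treated cultures to give growth inhibition.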

[5] = NCI Yeast Anticancer Drug Screen. Data for the rad14 strain (AID 159);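 further: 0% = growth of vehicle-treated control cultures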; conditions: S. cerevisiae rad14 strain growth inhibition, hits give high values
Method in brief: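 Readout: yeast growth inhibition, referenced to vehicle-only cultures. Strain bears a defined alteration in DNA damage repair.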

[6] = NCI Yeast Anticancer Drug Screen. Data for the sgs1 mgt1 strain (AID 161);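 further: 0% = growth of cultures given vehicle only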; conditions: S. cerevisiae sgs1 mgt1 strain, hits give high values
Method in brief: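 This yeast growth screen uses a strain with defined DNA-repair lesions; compound-treated growth is compared with vehicle-treated growth.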

[7] = NCI Yeast Anticancer Drug Screen. Data for the CLN2oe strain (AID 163);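 further: 0% = growth of vehicle-only control cultures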; conditions: S. cerevisiae CLN2oe strain, hits give high values
Method in brief: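 Cells of an engineered yeast line with disturbed cell-cycle regulation are treated with compound. Inhibition of growth is then calculated relative to the vehicle-treated reference.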

[8] = NCI Yeast Anticancer Drug Screen. Data for the cln2 rad14 strain (AID 165);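 further: 0% = growth equal to vehicle treated cultures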; conditions: S. cerevisiae cln2 rad14 strain, hits give high values
Method in brief: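 Strain: cln2 rad14 yeast, altered in cell cycle control and DNA damage repair. Read-out: growth inhibition vs vehicle.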

[9] = NCI Yeast Anticancer Drug Screen. Data for the bub3 strain (AID 167); conditions: S. cerevisiae bub3 mutant strain, hits give high values
Method in brief: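 Part of a panel of yeast mutants defective in DNA damage repair or cell cycle regulation. Each strain is grown with compound, and inhibition is calculated relative to solvent-treated cultures.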

[10] = NCI Yeast Anticancer Drug Screen. Data for the wt2 strain (AID 169);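 further: 0% = growth of vehicle-treated yeast cultures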; conditions: S. cerevisiae wt2 strain growth inhibition, hits give high values
Method in brief: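 Growth of compound-treated yeast is measured and expressed as inhibition relative to vehicle-only controls.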

[11] = NCI Yeast Anticancer Drug Screen. Data for the mlh1 strain (AID 171);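 further: 0% = growth of vehicle-treated control cultures of the same strain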; conditions: S. cerevisiae mlh1 strain growth inhibition, hits give high values
Method in brief: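 Test agents were incubated with yeast bearing a defined DNA damage repair or cell cycle control alteration; values are growth inhibition normalised to vehicle-treated cultures.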

[12] = NCI Yeast Anticancer Drug Screen. Data for the rad18 strain (AID 177); conditions: S. cerevisiae rad18 mutant growth inhibition, hits give high values
Method in brief: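 DNA-repair-defective yeast; compound treatment; growth inhibition scored against vehicle.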

[13] = NCI Yeast Anticancer Drug Screen. Data for the rad50EPP+ strain (AID 151);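 further: 0% = growth of vehicle-treated control cultures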; conditions: S. cerevisiae rad50 mutant strain, hits give high values
Method in brief: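 Measured: growth inhibition of rad50EPP+ yeast. Reference: vehicle-treated controls. Screen uses strains with defined genetic alterations in DNA damage repair or cell cycle control.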

[14] = NCI Yeast Anticancer Drug Screen. Data for the mgt1 strain (AID 153); conditions: S. cerevisiae mgt1 mutant growth inhibition, hits give high values
Method in brief: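 Compounds were applied to mgt1 mutant yeast, and growth was then compared against vehicle-treated control cultures to give percent inhibition.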

[15] = NCI Yeast Anticancer Drug Screen. Data for the sgs1 strain (AID 173);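 further: 0% = growth of vehicle-only control cultures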; conditions: S. cerevisiae sgs1 mutant, hits give high values
Method in brief: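 Strain with an altered DNA repair or cell cycle pathway exposed to compound. Growth then measured. Value = inhibition versus vehicle control.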

[16] = at 5.0 µM (retest, dose inferred, filed as 0.5)
[17] = at 50.0 µM (retest, dose inferred, filed as 5.0)

Measured: growth inhibition

CC(=O)O[C@H]1C(=O)[C@@]2(C)[C@H]([C@H](OC(=O)c3ccccc3)[C@]3(O)C[C@H](OC(=O)[C@H](O)[C@@H](NC(=O)c4ccccc4)c4ccccc4)C(C)=C1C3(C)C)[C@]1(OC(C)=O)CO[C@@H]1C[C@@H]2O
inactive: [1]; at 50.0 µM 15.8%

COc1ccc(N=Nc2ccc3oc(=O)c(C(=O)Nc4ccccc4)cc3c2)cc1
inactive: [2]; at 1.2 µM -4% | [2]; at 3.7 µM 2% | [2]; at 11.0 µM 67% | [3]; at 1.2 µM -2% | [3]; at 3.7 µM 7% | [3]; [16] 0% | [4]; at 1.2 µM -18% | [4]; at 3.7 µM 12% | [4]; [16] -12% | [5]; at 1.2 µM 4% | [5]; at 3.7 µM 25% | [6]; [16] 12% | [6]; [17] 48% | [7]; at 1.2 µM -12% | [7]; at 3.7 µM -10% | [7]; at 11.0 µM 48% | [8]; [16] -19% | [9]; at 1.2 µM -11% | [9]; at 3.7 µM 3% | [9]; [16] 29% | [10]; at 1.2 µM 1% | [10]; at 3.7 µM 14% | [11]; at 1.2 µM 25% | [11]; at 3.7 µM 31% | [1]; [16] 39% | [12]; at 1.2 µM -7% | [12]; at 3.7 µM 5%
active: [2]; at 33.0 µM 96% | [2]; at 100.0 µM 94% | [3]; at 11.0 µM 89% | [3]; at 33.0 µM 96% | [3]; [17] 95% | [3]; at 50.0 µM 87.7% | [3]; at 100.0 µM 96% | [4]; at 11.0 µM 82% | [4]; at 33.0 µM 97% | [4]; [17] 97% | [4]; at 50.0 µM 91.3% | [4]; at 100.0 µM 95% | [5]; at 11.0 µM 96% | [5]; at 33.0 µM 97% | [5]; at 100.0 µM 97% | [6]; at 50.0 µM 87.2% | [7]; at 33.0 µM 95% | [7]; at 100.0 µM 92% | [8]; [17] 95% | [8]; at 50.0 µM 85.3% | [9]; at 11.0 µM 71% | [9]; at 33.0 µM 96% | [9]; [17] 96% | [9]; at 50.0 µM 90.5% | [9]; at 100.0 µM 95% | [10]; at 11.0 µM 81% | [10]; at 33.0 µM 96% | [10]; at 100.0 µM 96% | [11]; at 11.0 µM 92% | [11]; at 33.0 µM 96% | [11]; at 100.0 µM 91% | [1]; [17] 95% | [1]; at 50.0 µM 85.7% | [12]; at 11.0 µM 84% | [12]; at 33.0 µM 95% | [12]; at 100.0 µM 96%

COc1cc([C@@H]2c3cc4c(cc3[C@@H](OC3OC5COC(C)OC5C(O)C3O)[C@H]3COC(=O)[C@H]23)OCO4)cc(OC)c1O (stereo not given in full)
inactive: [2]; at 1.2 µM -1% | [2]; at 3.7 µM -2% | [2]; at 11.0 µM -2% | [2]; at 33.0 µM -1% | [2]; at 100.0 µM -13% | [13]; at 1.2 µM -9% | [13]; at 3.7 µM -3% | [13]; at 11.0 µM 2% | [13]; at 33.0 µM 9% | [13]; at 100.0 µM 23% | [14]; at 1.2 µM -4% | [14]; at 3.7 µM -4% | [14]; at 11.0 µM -2% | [14]; at 33.0 µM 0% | [14]; at 100.0 µM 0% | [3]; at 1.2 µM 0% | [3]; at 3.7 µM 4% | [3]; at 11.0 µM 20% | [3]; at 33.0 µM 61% | [3]; at 50.0 µM 11.6% | [4]; at 1.2 µM -3% | [4]; at 3.7 µM 0% | [4]; at 11.0 µM 4% | [4]; at 33.0 µM 2% | [4]; at 50.0 µM 11.6% | [4]; at 100.0 µM 4% | [5]; at 1.2 µM -2% | [5]; at 3.7 µM -2% | [5]; at 11.0 µM 3% | [5]; at 33.0 µM 2% | [5]; at 100.0 µM 12% | [6]; at 50.0 µM 13.8% | [7]; at 1.2 µM -2% | [7]; at 3.7 µM -6% | [7]; at 11.0 µM -4% | [7]; at 33.0 µM -4% | [7]; at 100.0 µM -6% | [8]; at 50.0 µM 11.3% | [9]; at 1.2 µM -7% | [9]; at 3.7 µM -8% | [9]; at 11.0 µM 0% | [9]; at 33.0 µM -12% | [9]; at 50.0 µM 4.5% | [9]; at 100.0 µM -5% | [10]; at 1.2 µM -3% | [10]; at 3.7 µM -2% | [10]; at 11.0 µM -4% | [10]; at 33.0 µM -3% | [10]; at 100.0 µM 3% | [15]; at 1.2 µM -3% | [15]; at 3.7 µM -3% | [15]; at 11.0 µM 1% | [15]; at 33.0 µM 5% | [15]; at 100.0 µM 16% | [1]; at 50.0 µM 64.8% | [12]; at 1.2 µM -4% | [12]; at 3.7 µM -2% | [12]; at 11.0 µM -2% | [12]; at 33.0 µM 6% | [12]; at 100.0 µM 18%
active: [3]; at 100.0 µM 89%
